Assay outcomes as filed in PubChem BioAssay.
Compounds with a hit are over-represented: about 3.2% of the library has one in this group of screens.
TRb-SRC2 inh = disrupts binding of human TR beta to SRC2. actives 0.065% (n = 280,000). P10828. AID 1469. TRbeta-SRC2 peptide binding, fluorescence polarization; receptor liganded with 1 µM T3. Potency, µM (top dose mostly 106 µM), without a hit: top-dose activity change, negative = inhibition, most hits filed as inhibitors;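 also: plate controls were bound peptide for no effect and peptide without receptor for full effect; nearly all actives have a fitted effect of over 50% in size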
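Each compound concentration gave % activity, normalized to unbound and bound Texas Red SRC2 controls, from polarization read after 5 hr ambient incubation with T3-loaded human TRb LBD.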
Tau fluor counter = counter-screen for tau fibril formation inhibitors | tau K18 P301L Alexa594 fluorescence, heparin fibrillization | Potency, µM (top dose mostly 57.7 µM), without a hit: at the highest dose activity change, negative = decrease | actives 0.93% (n = 280,000) | AID 1463; also: nearly all actives have a fitted effect of over 55% in size
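Human K18 P301L tau (15 uM unlabeled plus 0.24 uM Alexa 594-labeled, final) in 100 mM sodium acetate pH 7 was mixed with compound and 20 uM heparin and incubated 6 hr at 37 C.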
RGS12 GoLoco inh = inhibitors of human Gai1-RGS12 GoLoco interaction (red fluorophore) | Potency, µM (titrated, usually from 61.6 µM), for the others: top-dose activity, negative = inhibition, most hits filed as inhibitors | actives 0.44% (n = 230,000) | Gai1:RGS12 GoLoco peptide FP, rhodamine, 10 min | P63096; active = well fitted inhibition curve with a large enough effect, not every such curve was filed as active; inactive = no such curve, though single readings can be large or run the other way; also: nearly all actives have a fitted effect of over 30% in size
Target sequence (P63096 whole entry, looked up): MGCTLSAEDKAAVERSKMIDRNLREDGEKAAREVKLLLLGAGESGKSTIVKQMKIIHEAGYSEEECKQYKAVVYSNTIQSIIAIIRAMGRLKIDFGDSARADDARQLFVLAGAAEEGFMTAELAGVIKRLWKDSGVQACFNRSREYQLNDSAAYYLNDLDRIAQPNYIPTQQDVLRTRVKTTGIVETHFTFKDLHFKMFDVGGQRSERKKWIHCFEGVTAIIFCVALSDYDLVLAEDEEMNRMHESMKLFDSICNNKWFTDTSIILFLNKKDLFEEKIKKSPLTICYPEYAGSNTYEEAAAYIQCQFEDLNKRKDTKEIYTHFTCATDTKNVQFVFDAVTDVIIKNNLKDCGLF
TR SRC2 fluor cs = counter-screen for TRb-SRC2 inhibitors: fluorescence interference. Potency, µM (highest dose often 106 µM), for the others: at the highest dose fluorescence change, negative = quenching. TRb/SRC2 Texas Red total fluorescence interference. actives 0.29% (n = 280,000). AID 1479; active = well fitted curve in either direction with a large enough effect; inconclusive = small, poorly fitted or top-dose-only effect
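Flags fluorescent or light-absorbing compounds by total fluorescence, S + 2P, at 555 nm excitation and 632 nm emission. Mixture: 20 nM Texas Red SRC2 peptide, 0.6 uM human TRb LBD, 1 uM T3, 5% DMSO; compound exposure 5 h at ambient temperature.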
Tau fibril FP = tau fibrillization inhibition (FP); P10636; K18 P301L tau heparin fibrillization, Alexa594 FP, 6 h; Potency, µM (titrated, usually from 57.7 µM), inactives show at the top dose activity, negative = inhibition, actives largely listed as inhibitors; actives 0.39% (n = 280,000); AID 1468; also: nearly all actives have a fitted effect of over 55% in size
Target sequence (P10636 561-689 P618L limits assumed): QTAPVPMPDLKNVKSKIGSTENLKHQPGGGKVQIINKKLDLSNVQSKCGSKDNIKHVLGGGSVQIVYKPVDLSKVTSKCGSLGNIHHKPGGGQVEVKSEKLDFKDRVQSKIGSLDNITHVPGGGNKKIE
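FP of Alexa 594-tau after heparin (20 uM) induction. Substrate: human K18 P301L, 15 uM unlabeled, 0.24 uM labeled. Buffer 100 mM sodium acetate pH 7. 6 hr, 37 C.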
Tau fibril ThT = inhibitors of human tau fibril formation, thioflavin T binding; actives 2.1% (n = 270,000); Potency, µM (top dose mostly 57.4 µM), for inactives: at the top dose activity, negative = inhibition, actives largely listed as inhibitors; recombinant tau K18 P301L, heparin-induced fibrillization, ThT fluorescence; P10636; also: nearly all actives have a fitted effect of over 55% in size
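ThT emission at 510 nm, taken 1 hr after adding 30 uM dye, quantifies aggregates formed when 20 uM heparin acts on human tau K18 P301L for 6 hr at 37 C.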
Active calls of the source: *; ! = not confirmed by another sample; [ ] = remark or other dose. Unless noted, calls follow the shape of the dose curve; as a rule, active = well fitted curve in the direction sought with a large enough effect; inconclusive = small, poorly fitted or top-dose-only effect, or another doubt; inactive = no such curve, though single readings can be large; an effect the other way counts as inactive or inconclusive. Unless noted, % is scaled to controls: 0 for no effect and ±100 for the full control effect; potency is read from the fitted curve at half-maximal effect.

Screening CNC(=O)N(C)c1nc2ccccc2s1 returned TRb-SRC2 inh 0.4%[201 µM] and TR SRC2 fluor cs 0.0%[201 µM].
For Cc1cc(C)cc(-n2c(O)c(C=Nc3ccc(N4CCOCC4)cc3)c(=O)[nH]c2=S)c1 the results were TRb-SRC2 inh 1.4%, Tau fluor counter -7.6%, RGS12 GoLoco inh 16.4%, TR SRC2 fluor cs 1.1%, Tau fibril FP 6.4% and Tau fibril ThT inconclusive.
COP(=O)(OC)Oc1nc(Cl)c(Cl)cc1Cl was read as TRb-SRC2 inh -9.7%[201 µM] and TR SRC2 fluor cs 0.8%[201 µM].
`CC(C)C(=O)OCC(C)(C)C(OC(=O)C(C)C)C(C)C` (stereo not drawn) gave TRb-SRC2 inh -2.7%[201 µM] and TR SRC2 fluor cs -0.8%[201 µM].
For CCc1ccc(N2NC(=O)/C(=C/C=C/c3ccco3)C2=O)cc1 the results were TRb-SRC2 inh 9.5%, Tau fluor counter 10µM*[quencher], RGS12 GoLoco inh 21.4%, TR SRC2 fluor cs 0.6%, Tau fibril FP inconclusive and Tau fibril ThT 8.91µM*.
CCCCCCCCCCCC[N+](C)(C)CCOc1ccccc1 was read as TRb-SRC2 inh -18.5%, RGS12 GoLoco inh 16.3% and TR SRC2 fluor cs 0.9%.
`O=C1NC(=O)N(Cc2ccccc2)C(=O)/C1=C\c1ccco1` gave TRb-SRC2 inh 3.8%, Tau fluor counter -4.0%, RGS12 GoLoco inh 69.2%, TR SRC2 fluor cs 3.8%, Tau fibril FP -5.2% and Tau fibril ThT inconclusive.
`c1ccc2cc(CC3=NCCN3)ccc2c1` gave TRb-SRC2 inh 10.4%, Tau fluor counter -11.7%, RGS12 GoLoco inh 5.1%, TR SRC2 fluor cs 0.9%, Tau fibril FP -2.7% and Tau fibril ThT -3.7%.
`Cn1c(NN=O)nc2ccccc21` gave TRb-SRC2 inh 2.6%, Tau fluor counter inconclusive, RGS12 GoLoco inh 6.5%, TR SRC2 fluor cs 1.0%, Tau fibril FP -9.1% and Tau fibril ThT 17.8µM*.
Screening Cc1cc2c(C(C)C)c(O)c(O)c(C=O)c2c(O)c1-c1c(C)cc2c(C(C)C)c(O)c(O)c(C=O)c2c1O returned TRb-SRC2 inh inconclusive, Tau fluor counter 15.8µM*[quencher], RGS12 GoLoco inh -5.8%, TR SRC2 fluor cs 25.1µM*![quencher], Tau fibril FP 35.5µM* and Tau fibril ThT 28.2µM*.
Screening CN1CCc2nc(N)c(C#N)c(-c3ccccc3)c2C1 returned TRb-SRC2 inh -4.8%, Tau fluor counter -13.9%, RGS12 GoLoco inh -14.9%, TR SRC2 fluor cs -6.9%, Tau fibril FP -5.0% and Tau fibril ThT inconclusive.
Screening CN1CCN(Cc2nc3ccccc3n2C)CC1 returned TRb-SRC2 inh -14.8%, Tau fluor counter -2.6%, RGS12 GoLoco inh 3.7%, TR SRC2 fluor cs 1.3%, Tau fibril FP -1.6% and Tau fibril ThT -10.5%.
Screening O=c1[nH]c(=S)n(-c2ccc(Br)cc2)c(O)c1C=Nc1ccc(N2CCOCC2)cc1 returned TRb-SRC2 inh -8.7%, Tau fluor counter -21.8%, RGS12 GoLoco inh -100.9%, TR SRC2 fluor cs 3.4%, Tau fibril FP 3.4% and Tau fibril ThT 25.1µM*.
For CC[N+](C)(CC)CCCCOc1ccc2c(c1)C(=O)c1cc(OCCCC[N+](C)(CC)CC)ccc1-2 the results were TRb-SRC2 inh -1.5%, Tau fluor counter -10.9%, RGS12 GoLoco inh 11.2µM*, TR SRC2 fluor cs -5.6%, Tau fibril FP -6.3% and Tau fibril ThT inconclusive.
For CCC[CH2][Sn]([CH2]CCC)([CH2]CCC)[O][Sn]([CH2]CCC)([CH2]CCC)[CH2]CCC the results were TRb-SRC2 inh -2.6%[201 µM] and TR SRC2 fluor cs 2.5%[201 µM].
For CCc1ccc(N2C(=O)NC(=O)/C(=C\C=C\c3ccco3)C2=O)cc1 the results were TRb-SRC2 inh 5.1%, Tau fluor counter -7.4%, RGS12 GoLoco inh 87.6%, TR SRC2 fluor cs 10.0%, Tau fibril FP 12.6µM* and Tau fibril ThT 10µM*.
For CN(C)c1ccc(NC(=O)Oc2ccccc2)cc1 the results were TRb-SRC2 inh 44.7µM*, Tau fluor counter inconclusive, RGS12 GoLoco inh -8.4%, TR SRC2 fluor cs inconclusive, Tau fibril FP inconclusive and Tau fibril ThT 14.1µM*.
Screening O=C1NC(=O)N(Cc2ccc(F)cc2)C(=O)/C1=C\C=C\c1ccco1 returned TRb-SRC2 inh 6.4%, RGS12 GoLoco inh 200.7% and TR SRC2 fluor cs 6.7%.
CCOP(=O)(OCC)OP(=O)(OCC)OCC was read as TRb-SRC2 inh 5.7%[201 µM] and TR SRC2 fluor cs -1.3%[201 µM].
For CSc1nc(N)c(N=Nc2ccc([As](=O)(O)O)cc2)c(=O)[nH]1 the results were TRb-SRC2 inh -4.7%, Tau fluor counter inconclusive, RGS12 GoLoco inh -9.5%, TR SRC2 fluor cs -8.8%, Tau fibril FP -8.5% and Tau fibril ThT 20µM*.
Screening O=[N+]([O-])c1ccc(Sc2nc3ccccc3o2)c([N+](=O)[O-])c1 returned TRb-SRC2 inh -4.6%, Tau fluor counter 8.91µM*[quencher], RGS12 GoLoco inh -9.8%, TR SRC2 fluor cs -6.1%, Tau fibril FP inconclusive and Tau fibril ThT 14.1µM*.
`O=C(O)c1cccc2c1NC(c1cccc([N+](=O)[O-])c1)C1CC(Sc3ccccc3[N+](=O)[O-])C(Cl)C21` (stereo not drawn) gave TRb-SRC2 inh 5.0%, Tau fluor counter inconclusive, RGS12 GoLoco inh 9.3%, TR SRC2 fluor cs -6.9%, Tau fibril FP inconclusive and Tau fibril ThT 31.6µM*.
CC(C)N1C(=O)N(c2ccccc2)CSC1=NC(C)(C)C was read as TRb-SRC2 inh -2.1%[201 µM] and TR SRC2 fluor cs 4.8%[201 µM].
`CON(C)C(=O)Nc1ccc(Br)c(Cl)c1` gave TRb-SRC2 inh 3.8% and TR SRC2 fluor cs -5.7%.
O=C1NC(=O)N(Cc2ccccc2Cl)C(=O)/C1=C/N1CCOCC1 was read as TRb-SRC2 inh -5.3%, Tau fluor counter -22.7%, RGS12 GoLoco inh 14.0%, TR SRC2 fluor cs -5.3%, Tau fibril FP inconclusive and Tau fibril ThT 17.8µM*.
Screening O=C(O)C1Sc2[nH]c(=O)sc2C2c3cc(Cl)ccc3OC(=O)C12 (stereo not drawn) returned TRb-SRC2 inh -0.6%, Tau fluor counter inconclusive, RGS12 GoLoco inh 36.0%, TR SRC2 fluor cs 1.0%, Tau fibril FP -14.5% and Tau fibril ThT 22.4µM*.
For CC1=CC(=O)c2c(O)cccc2C1=O the results were TRb-SRC2 inh -6.4%, Tau fluor counter 2.24µM*[quencher], RGS12 GoLoco inh -8.2%, TR SRC2 fluor cs -9.9%, Tau fibril FP 3.16µM* and Tau fibril ThT 2.51µM*.
Screening Cc1c(C)n(O)c2ccc3nonc3c12 returned TRb-SRC2 inh 4.2%, Tau fluor counter -28.6%, RGS12 GoLoco inh 1.1%, TR SRC2 fluor cs -0.5%, Tau fibril FP inconclusive and Tau fibril ThT 31.6µM*.
Screening CCCCN1C(=O)/C(=C\c2ccco2)C(=O)N(CCc2ccccc2)C1=O returned TRb-SRC2 inh inconclusive, Tau fluor counter -9.3%, RGS12 GoLoco inh 133.9%, TR SRC2 fluor cs 28.2µM*[fluorescent], Tau fibril FP 0.9% and Tau fibril ThT inconclusive.
For CC(C)(C)[C@@H](O)/C(=C\c1ccc(Cl)cc1Cl)n1cncn1 the results were TRb-SRC2 inh -1.8%[201 µM] and TR SRC2 fluor cs -1.2%[201 µM].
